Source: PubChem BioAssay
mHTT-CaM PPI inh = inhibitors of human mutant huntingtin-calmodulin interaction. P42858. AlphaScreen His-mHTT/GST-CaM binding, luminescence. inhibition, % at 15 µM. 190,000 tested, 3.6% active. AID 1671202
Pf apPOL block = Pf-apPOL DNA polymerase inhibition. AID 1794808. 210,000 tested, 0.25% active. Recombinant Pf-apPOL, molecular beacon fluorescence, 1.5 h. inhibition, % at 10 µM
Of the large screens only hits and unclear results are named; the others gave an inactive call; ! = not active in a repeat. Only a selection was taken, and hits are over-represented in it overall. No stated cut-off is given here; in the data, active means inhibition above about 50%; inactive means the rest.

O=c1cc(-c2ccccc2Cl)oc2c(NS(=O)(=O)c3cc(Cl)cc(Cl)c3O)ccc(O)c12	mHTT-CaM PPI inh 96.6
O=C(c1cccs1)N1CCCC(c2ccnc(Nc3cccc(F)c3)n2)C1 (stereo unspecified)	mHTT-CaM PPI inh 93
CNC(=O)N1CCc2[nH]cnc2C1c1ccncc1 (stereo unspecified)	none
COc1cc(C(Nc2cccc(C)n2)c2ccc3ccc(C)nc3c2O)ccc1O (stereo unspecified)	mHTT-CaM PPI inh 97.0
CC(C)NC(=O)c1cc2cn(C3CCCC3)cc2s1	none
COc1ccccc1Nc1ncc2c(n1)CCN(Cc1cccc(F)c1)C2	none
COc1ccc(-c2nc3n(n2)C(c2ccc(Cl)cc2)C2=C(CCCC2=O)N3)cc1OC (stereo unspecified)	none
NC(CCS(=O)(=O)c1ccc(Cl)cc1)=NO	none (no result: mHTT-CaM PPI inh)
O=C(Nc1nc(-c2ccccc2)cs1)c1ncn[nH]1	none
O=C(Cn1cnc2sc3c(c2c1=O)CCCC3)NCc1ccco1	none
O=[N+]([O-])c1ccc(N2N=C(c3ccccc3)CC2c2ccccc2O)cc1 (stereo unspecified)	mHTT-CaM PPI inh 99.0
COc1ccc(CC(=O)N2CCC(Oc3ccc(C)cc3)CC2)cc1	none
COc1ccc(Cl)cc1NC(=O)c1cnn2c3c(cnc12)CCCCCC3	none
Cc1ccc(NC(=O)CSc2nc3c(c(=O)n2-c2ccc(F)cc2)SCC3)c(C)c1	none
CCNC(=O)c1nc(N2CCCC2)c2c(C)scc2n1	none
COc1ccc(C2CC(c3ccc(Cl)cc3)Nc3nc(N)nn32)cc1OC (stereo unspecified)	none
CSC(SC)=C(C#N)C(=O)c1cc(-c2ccccc2)c(C(F)(F)F)s1	none (no result: mHTT-CaM PPI inh)
O=C(Nc1c(F)c(F)c(F)c(F)c1F)c1ccccc1	none
COC(=O)c1ccc(C(=O)Nc2nnc(-c3cc(Cl)ccc3Cl)o2)cc1	none
Cc1nc(-c2nnc(NC(=O)Cn3c(=O)oc4ccccc43)o2)cs1	mHTT-CaM PPI inh 98
COc1ccc(C(=O)Nc2cccc(C)n2)c(OC)c1OC	none
Cc1cc(C2CCCN2C(=O)c2cc(-c3ccccc3F)no2)on1 (stereo unspecified)	none
O=[N+]([O-])c1cc2c(cc1C=Nc1ccc(I)cc1)OCO2	mHTT-CaM PPI inh 64
COc1ccccc1OCCNC(=O)c1ccc(OC)c([N+](=O)[O-])c1	none
O=C(c1nnn(-c2ccccc2F)c1-c1ccccn1)N1CCN(c2ncccn2)CC1	none
Cc1ccc([C@H]2C[C@H](O)[C@@H](n3cc(-c4ccc(F)cc4)nn3)CN2C(=O)C2CCCCC2)cc1	mHTT-CaM PPI inh 74
CC(C)Oc1cccc(C(=O)N2CCCC2)c1	none
Cc1cc(C(c2cc(C)c(N)c(C)c2)c2ccco2)cc(C)c1N	none
COc1ccc([C@H]2C=C3CNS(=O)(=O)[C@H]3C[C@H]2OC(=O)c2ccc(C(F)(F)F)cc2)cc1	mHTT-CaM PPI inh 100
C#CC(C)(O)CCc1c(C)cc(OC)c(C)c1C (stereo unspecified)	none
CCNC(=O)c1cc2sc(C)cc2n1C	none
Cc1ccc(-c2noc(C3CCN(CC(=O)NC4CCCCC4)CC3)n2)cc1	none
O=S1(=O)CCC(NCCO)C1 (stereo unspecified)	none
O=c1oc2ccc(Cl)cc2cc1-c1nc2ccccc2[nH]1	none
CC(C)CNC(=O)CC1Sc2ncccc2N(C)C1=O (stereo unspecified)	none
O=C(NCc1ccccc1)C1CCN(S(=O)(=O)c2ccc(Br)s2)CC1	none
COc1cccc(-c2n[nH]c(C3CC3)c2NC(=O)C2CC2)c1	none
Cc1nn(Cc2ccccc2Cl)c(C)c1NC(=O)c1noc2c1CCCCC2	none
Oc1ccc(Cl)cc1C1=NNC(c2ccc3c(c2)OCCO3)C1 (stereo unspecified)	mHTT-CaM PPI inh 63
CS(=O)(=O)N(Cc1ccc(Cl)cc1)c1ccc(C(=O)Nc2ccc3c(c2)OCO3)cc1	Pf apPOL block 89.3
COc1ccc(N2C(=O)C(O)=CC2(OC)c2ccccc2)cc1 (stereo unspecified)	mHTT-CaM PPI inh 67
O=C(Nc1cccc(NC(=O)c2cc3ccccc3o2)c1)c1ccccc1	Pf apPOL block 69.6
CCCN1C(=O)Cc2cc(C(=O)N3CCN(c4ccccc4C)CC3)ccc21	mHTT-CaM PPI inh 55
COc1ccc(-c2c(C#N)c(N)n3c(nc4ccccc43)c2C#N)cc1	mHTT-CaM PPI inh 94
Cc1ccc(-c2ccc(CN3C(C(C)C)C(=O)N(Cc4cn(CCC5OCCO5)nn4)CCS3(=O)=O)cc2)c(C)c1 (stereo unspecified)	mHTT-CaM PPI inh 74
CCn1cc(C2=CCN(C(=O)Nc3ccc4c(c3)OCCO4)CC2)c2cccnc21	none
COc1ccccc1/C=C/C1=NC(=C\c2cccc(OC)c2OC)/C(=O)O1	none
CCCC(=O)NC(c1ccccc1OC)c1cc(Cl)c2cccnc2c1O (stereo unspecified)	mHTT-CaM PPI inh 51.0
CC1C(=O)N(Cc2cn(Cc3ccco3)nn2)CCS(=O)(=O)N1Cc1ccc(-c2cccnc2)cc1 (stereo unspecified)	none
Cc1ccc(-c2cn3cc(C(=O)NC(C)c4cccnc4)ccc3n2)cc1C (stereo unspecified)	mHTT-CaM PPI inh 52.7
O=C1NN(c2ccc(Cl)c(Cl)c2)C(=O)/C1=C/c1ccc(-c2ccc3c(c2)C(=O)OC3)o1	mHTT-CaM PPI inh 68
O=C(Nc1ccc(Nc2ccccc2)cc1)C1CC1c1ccccc1 (stereo unspecified)	mHTT-CaM PPI inh 88
O=C(c1cn(-c2ccc(F)cc2F)c(=O)c2ccccc12)N1CCC(Cc2ccccc2)CC1	mHTT-CaM PPI inh 61.0
CC1=C(C(=O)Nc2ccccc2)C(c2cccc(O)c2)n2nc(SCc3ccccc3)nc2N1 (stereo unspecified)	none
Oc1ccc(Br)cc1C1=NNC(c2cccs2)C1 (stereo unspecified)	none
CCCc1c(C)nc2c(C(=O)NCc3ccc(OC)cc3)c[nH]n2c1=O	none
O=C(c1ccccc1F)N1CCC2(CC1)NC(=O)N(Cc1ccccc1)C2=O	none
COc1ccc(CN2CCC(C(=O)NCc3ccccc3Cl)CC2)c(OC)c1	none
CCc1[nH]nc(-c2ccccc2)c1NC(=O)CC1CCCC1	mHTT-CaM PPI inh 97.9, Pf apPOL block 72.4
COc1cc(C=C2SC(=S)N(C(C(=O)O)C(C)C)C2=O)cc(OC)c1O (stereo unspecified)	mHTT-CaM PPI inh 61.2
O[C@@H]1CN(CC2CCCCC2)[C@@H](c2ccccc2)C[C@H]1n1cc(C2CC2)nn1	none
Cc1ccc(CNC(=O)N2CC3CCCN3c3ccccc32)cc1 (stereo unspecified)	mHTT-CaM PPI inh 57
CCN(CC)Cc1c(O)ccc2c1OC(=CC=Cc1ccccc1)C2=O	none
Cn1c(C(=O)NCc2ccco2)cc2c1CCN(Cc1ccccc1)C2	none
COc1ccc(Cl)cc1NC(=O)NCCc1ccc(N(C)C)cc1	mHTT-CaM PPI inh 55
Cc1onc(-c2ccccc2Cl)c1C(=O)Nc1ccc(Cl)c(Cl)c1	mHTT-CaM PPI inh 80
CCOC(=O)c1c(N=CC2=C(O)CC(c3cccs3)CC2=O)sc(C)c1C (stereo unspecified)	none (no result: mHTT-CaM PPI inh)
COc1cc(CN2CCSCC2)cc(I)c1O	none
O=C(NCc1ccccc1F)c1cc2n(n1)C(C(F)(F)F)CC(c1ccco1)N2 (stereo unspecified)	none
CCC(C(=O)N1CCn2cnnc2C1)c1ccccc1 (stereo unspecified)	none
O=C(NC1CCCCC1)c1csc2c1CCCC2	none
CCOc1ccc(C2N(c3cc(Cl)ccc3OC)C(=O)C3CCCN32)cc1 (stereo unspecified)	none
Cc1cc(-c2nn(C)c(=O)c3ccccc23)cc(C)c1OS(=O)(=O)c1cc(Cl)ccc1Cl	none (no result: mHTT-CaM PPI inh)
O=C(COc1ccc(-n2cnnn2)cc1)Nc1ccc(OC(F)(F)F)cc1	none
COc1ncccc1CNC(=O)c1ccccn1	none
CC1CCCN(CCCNC(=O)CN2C(=O)/C(=C/c3ccccc3F)Sc3ccccc32)C1 (stereo unspecified)	none
O=c1[nH]c2ccccc2c(=O)n1Cc1ccccc1	none
C1=CC2c3cccc4c3N(CC2C1)CC1CC=CC41 (stereo unspecified)	none (no result: Pf apPOL block)
CC1(CNC(=O)COc2ccccc2)C2CC3CC(C2)CC1C3 (stereo unspecified)	none
O=C(NC(=O)c1ccccc1C(F)(F)F)Nc1ccc(F)cc1	none (no result: mHTT-CaM PPI inh)
O=C(CN1C(=O)C(c2ccccc2)=NC12CCCCC2)Nc1ccc(F)c(Cl)c1	none
COc1ccc([C@H]2[C@@H]3C=CCC[C@@]3(C)C(=O)N2Cc2ccccc2)cc1Cl	mHTT-CaM PPI inh 52
